From PubChem BioAssay AID504770 (ICCB-Longwood Screening Facility, Harvard Medical School, 2011) come the findings set out here.

Where “and” joins values, the source holds several entries; their conditions need not be identical. Equal entries are not always repeated. About 350 (0.27%) of roughly 130,000 compounds were called active. Shown is part of a subset that was picked to be rich in actives. Values without a mark were called inactive. Rule as the data show it: active = z-score below about -2 (passing the limit was not always enough); inactive = the rest.

The nature of the assay: PubChem AID 504770. The note with it: E. coli YBA685 rctB-dependent plasmid, OD600 growth, 3 h; hits give low values.
Take `O=C(Nc1ccccc1)C1CCN(C(=O)c2cccs2)CC1`: the z-score was 0.15.

Consider `Cc1ccc2oc(-c3ccccc3C)nc2c1`, for which the z-score was 1.9.

For `COC(F)(C(=O)N1CCOCC1)C(F)(F)F` (stereo unspecified), the z-score is -0.4.

As for `O=C1CCCC2=C1C(c1ccccn1)C1=C(CCCC1=O)O2`, the z-score was -2.45 (active).

As to `O=C1C=CC(=O)N1c1ccc(Br)cc1`, the z-score was 0.05.

Consider `CN(C(=O)Cn1nc(C(F)(F)F)c2c1CCC2)C1CCCCC1`, for which the z-score was -0.25.

For `Cc1c(OCC#N)ccc2c3c(c(=O)oc12)CCC3`, the z-score is -0.7.

For `COc1cc(/C=C2/C(=O)Nc3cc(Cl)ccc32)cc(OC)c1O`, the z-score is 0.9.

As for `Cc1cccc(-n2nc(C)c3c(C)cc(=O)oc32)c1`, the z-score is -3.15 (active).

For the molecule `O=C(Cn1nnc(-c2ccccc2)n1)NC(=O)NCc1ccccc1`, the z-score is -0.5.

Consider `O=C(CSC1=NC2(CCCC2)Nc2ccccc21)Nc1ccc2c(c1)OCCO2`, for which the z-score was 0.

`COc1ccc(-c2ocnc2C(=O)O)cc1`: the z-score was -0.1.

Turning to `Cc1c(Sc2nc3ccccc3s2)c(=O)[nH]c2cc3c(cc12)OCO3`, the z-score was 1.

Take `COc1ccc(CNC(=O)COc2ncnc3ccccc23)cc1`: the z-score is 0.2.

Take `Cc1c(CCN)sc2nc(-c3ccc(Cl)cc3)nn12`: the z-score is 0.25.

On to `COc1ccc(NC(=O)c2cc(F)cc3c2OCOC3)cc1`, for which the z-score was 1.45.

Turning to `CC1CC(C)CN(C(=O)COC(=O)c2cccnc2Nc2ccccc2F)C1` (stereo unspecified), the z-score was 0.1.

As for `CCc1n[nH]c(=O)c2cc3sccc3n12`, the z-score is -0.2.

For `Cc1cc(C(=O)OCC(=O)N2C(C)CCCC2C)c2ccccc2n1` (stereo unspecified), the z-score was 0.05.

Regarding `COc1ccc2oc(=O)c(C(=O)NC(C)(C)C)cc2c1`, the z-score is -0.45.

Consider `Cc1cccc(CC2(Cc3cccc(C)c3)C(=O)OC(C)(C)OC2=O)c1`, for which the z-score was 0.1.

As to `CC1CC(C)CN(c2nc3ccccc3c(=O)n2-c2ccc(Cl)cc2)C1` (stereo unspecified), the z-score is -1.35.

With `Cc1ccc(Cn2ccsc2=NC(=O)COC(=O)Cn2c(C)csc2=O)cc1`, the z-score is -3.3 (active).

As to `CCN1CCN(c2ccc(NC(=O)[C@H](Cc3ccccc3)N3Cc4ccccc4C3=O)cc2)CC1`, the z-score was 1.2.

Take `Cc1c(C(=O)NCc2ccc(OC(C)C)cc2)oc2ccc3c(c12)C=CC(C)(C)O3`: the z-score is 0.85.

For `CC(=O)Nc1ccc(N2C(=O)C=CC2=O)cc1`, the z-score is -2.5 (active).

As to `CC1CC(C)CN(c2ncnc3scc(-c4ccccc4)c23)C1` (stereo unspecified), the z-score is -0.7.

Regarding `CC(C)CNC(=O)c1ccc(N(C)C)cc1`, the z-score was -1.2.

As to `COc1ccc(-c2cc(C(=O)NCCCN3CCOCC3)no2)cc1`, the z-score is 0.4.

Take `O=C(CNC1CCCC1)Nc1ccc(N2CCCC2)cc1`: the z-score is -0.15.

Regarding `O=C(NC1CCCC1)c1cc(-c2ccccc2)on1`, the z-score was 0.55.

On to `CN1/C(=C\C(=O)COC(=O)C(C)(C)C)C(C)(C)c2ccccc21`, for which the z-score is -0.4.

As for `S=C(Nc1ccccc1)NC1CC2CCCC(C1)N2C1CC1` (stereo unspecified), the z-score was -0.5.

For the molecule `COc1cc(CNc2ccc3[nH]c(=O)[nH]c3c2)ccc1OCC(N)=O`, the z-score is 1.6.

`CN1CCN(c2nc(C34CC5CC(CC(C5)C3)C4)cs2)CC1`: the z-score was 0.45.

In the case of `CCOC(=O)c1c(NC(=O)c2cc3ccccc3o2)sc2c1CC(C)(C)OC2`, the z-score was 1.4.

On to `COc1ccc(-c2nc3cc(N=Cc4cccc(OC)c4O)ccc3o2)cc1`, for which the z-score was 0.1.

Regarding `CC(C(=O)O)C(C(=O)O)C(C)c1ccccc1` (stereo unspecified), the z-score was -0.7.

As to `O=C1CCc2cc(S(=O)(=O)NCC3CCCO3)cc3c2N1CC3` (stereo unspecified), the z-score was 0.8.

Turning to `Cc1ccccc1C(=O)Nc1ccccc1N1CCN(C)CC1`, the z-score is 0.25.

Regarding `N#CC(C#N)=Cc1ccc(-c2cccc(C(=O)O)c2)o1`, the z-score is 1.85.

With `CC(=O)NCc1n[nH]c(=O)c2ccccc12`, the z-score is -0.4.

On to `Clc1ccc2c(Sc3nncn3-c3ccccc3)ccnc2c1`, for which the z-score was 0.2.

For the molecule `CCN1CCN(C(=O)c2ccc(/C=C3/Sc4ccccc4N(Cc4ccccc4C)C3=O)cc2)CC1`, the z-score was 0.25.

Take `CCOc1ncccc1C(=O)OCC(=O)N1C(C)CCCC1C` (stereo unspecified): the z-score is -5.9 (active).

Take `O=c1cc(O)nc2ccccn12`: the z-score was 1.45.

`O=C(NC1CCCC1)c1cc(-c2ccc(Br)cc2)on1`: the z-score is -2.5 (active).

`C=CCN(CC=C)C(=O)COc1ncnc2sccc12`: the z-score was -0.3.

In the case of `O=C(CCSc1nc(-c2ccco2)cc(C(F)(F)F)n1)N1CCCC1`, the z-score is 0.85.

As for `OCc1nc(-c2ccccc2)cs1`, the z-score is -0.45.

In the case of `CCSc1nnc(SCC(=O)c2ccc3[nH]c(=O)[nH]c3c2)s1`, the z-score is 1.6.

`COc1ccc(/C=N/NC(=O)c2ccccc2)cc1OC`: the z-score is 0.85.

`CS(=O)(=O)Nc1ccccc1C(=O)OCC(=O)NC1CC1`: the z-score is -0.75.

Take `CC1Cc2cc(S(=O)(=O)NCCC(=O)Nc3ccc(F)cc3F)ccc2N1C(=O)C1CC1` (stereo unspecified): the z-score is -0.8.

As for `CCS(=O)(=O)c1ccc2c(c1)N1CCS(=O)(=O)N=C1O2`, the z-score was 0.9.

Take `Cc1nnsc1C(=O)NC(=O)c1ccccc1O`: the z-score was 0.45.

Take `N#Cc1c(C(F)(F)F)cc(=O)[nH]c1S`: the z-score was -0.6.

Regarding `CSc1nc(=O)n(Cc2ccccn2)c2c1CCC2`, the z-score is -0.15.

Turning to `Cc1nn(-c2ccccc2)c(OC(=O)c2ccc(Br)o2)c1Sc1ccccc1`, the z-score was 0.

In the case of `O=C(CCn1c(=O)oc2ccccc21)Sc1ccc(C(F)(F)F)cc1`, the z-score was 0.8.

For `COc1ccc(NS(=O)(=O)N(C)C)cn1`, the z-score is 0.3.

With `COC(=O)c1ccc(CNC(=O)C(C)Sc2ccccc2)cc1` (stereo unspecified), the z-score was -0.15.

In the case of `CC(=O)Nc1ccc(C(=O)N(C)Cc2cccc(F)c2)cc1`, the z-score was 1.3.

`Cc1ccc(NNC(=O)C(C)(C)O)c(C)c1`: the z-score is -0.15.

Take `O=C(OCN1C(=O)c2ccccc2C1=O)c1ccccc1O`: the z-score is 0.65.

`CCc1ccc(C(=O)COC(=O)c2cccc(-n3cccc3)c2)s1`: the z-score was 1.2.

As for `COc1ccc(NC(=O)C(=S)N2CCCCC2)cc1`, the z-score is -0.45.

Consider `CC(=O)Oc1ccc2c(=O)c(-c3ccccc3)coc2c1C`, for which the z-score was 0.9.

For `COC(=O)CN1C(=O)C(C)(C)Oc2ccc(C(=O)Nc3cccc(OC)c3)cc21`, the z-score is -0.45.

As for `N#CC1=CN(Cc2ccccc2)C=C(/C=N/Nc2ccc(F)cc2)C1`, the z-score was -0.9.

As to `O=C(O)C(Cc1ccccc1)Nc1ncnc2sc3c(c12)CCC3` (stereo unspecified), the z-score was 0.65.

For the molecule `S=C1SCN(CCN2CCOCC2)CN1Cc1ccccc1`, the z-score is -2.95 (active).

Regarding `Cc1ccc(Cn2c(=O)c3ccccc3n3c(SCC4CCCO4)nnc23)cc1` (stereo unspecified), the z-score is -0.7.

Consider `CCCc1cc(=O)[nH]c2c1c(C)nn2-c1cccc(F)c1`, for which the z-score is 2.25.

For `N#Cc1c(=O)c2nc(NCCc3ccccc3)ncc2n2c(=O)c3cc(Br)ccc3[nH]c12`, the z-score is -1.25.

On to `COc1cc(OC)c(C(=O)OCC(=O)N(C)C2CCCCC2)cc1OC`, for which the z-score is 0.65.

`N#CC1=C(N)C(C#N)(C#N)C(c2cccs2)C=C1C1CC1` (stereo unspecified): the z-score was -0.95.

As for `O=C1CCC(C2CCC(=O)CC2)CC1`, the z-score was -0.55.

As for `CCOC(=O)/C(=C(/C)N1CCCC1)P(=S)(N1CCOCC1)N1CCOCC1`, the z-score was -1.8.

As for `CCCCn1c2nc3ccccc3nc2c2c(N)ncnc21`, the z-score was 0.2.

Turning to `Cc1cnc(NC(=O)CSc2nc3sc4c(c3c(=O)n2C)CCCC4)s1`, the z-score was -1.2.

With `CCCCn1c2ccccc2c2n[nH]c(=S)nc21`, the z-score was -0.4 and 1.45.

As to `O=C(COc1ccc(Cl)cc1)Nc1c(-c2ccc(F)cc2)nc2ccccn12`, the z-score was -0.15.

With `N#Cc1c(SCC(=O)C23CC4CC(CC(C4)C2)C3)sc2c(=O)[nH]c(=O)[nH]c12`, the z-score is -0.7.

As to `CCOC(=O)N1CCN(c2nc(-c3ccccc3)no2)CC1`, the z-score is 0.

For `O=C(NCCN1CCOCC1)C1CCN(C(=O)c2cc3sccc3n2Cc2ccc(F)cc2)CC1`, the z-score is -0.45.
